Compound activity: PubChem, Sanford-Burnham Center for Chemical Genomics
KKLEB tox – cytotoxicity in KKLEB CF airway cells, primary screen, cytotoxicity control for CF NF-kB inhibitor project, cell-based, uHTS, fluorescence assay plates; KKLEB CF airway cells viability, ATPlite luminescence, overnight; hits give low values; cells stimulated with P. aeruginosa culture filtrate; activity change (cytotoxicity), % at 5 µM; 360,000 compounds, 0.36% hits; AID 602141, 2011;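 active means corrected activity change at or below -50% at 5 µM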
TROY signal inh – inhibitors of TROY-driven NF-kB signaling, primary screen, Q293 LMP1-TROYcd cells, NF-kB luciferase, uHTS; Q293 LMP1-TROYcd NF-kB luciferase reporter, 4 h; 360,000 compounds, 0.98% hits; inhibition, % at 10 µM;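 active means compounds whose plate-normalised and pattern-corrected inhibition of the luciferase reporter signal at the single screening dose is 50% or more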
HIF-2a inh – HIF-2a reporter inhibitors, primary screen, luminescence, 786-0 RCC cells; 786-0 RCC cells HIF-2a reporter, luciferase luminescence, overnight; inhibition, % at 18.8 µM; 360,000 compounds, 0.72% hits; AID 624352, 2012;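 active means inhibition of the luminescence signal of 40% or more relative to plate controls, in a single-dose primary screen at 18.75 µM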
CF NFkB block – inhibitors of PAF-induced NF-kB signaling, primary screen, cell-based, GFP fluorescence, uHTS. inhibition, % at 5 µM. KKLEB NF-kB-GFP reporter, GFP fluorescence overnight. 360,000 compounds, 0.86% hits. AID 588850, 2011;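 active means at least 50% inhibition at 5 µM, scaled per plate between neutral and stimulator controls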;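 further: PAF is a Pseudomonas aeruginosa culture filtrate used as stimulus; plate controls were PAF-stimulated DMSO wells for no effect and unstimulated DMSO wells for full effect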
TWEAK-Fn14 inh – inhibitors of TWEAK-Fn14 signaling, primary screen, luciferase reporter cells, uHTS; TWEAK-stimulated Fn14 reporter cells, luciferase luminescence, 8 h; 360,000 compounds, 2% hits; AID 1159606, 2016; inhibition, % at 10 µM; in the data active means inhibition above about 50%
Peg3 prom inh – Peg3 promoter-driven luciferase inhibitors, primary screen, cell-based, HeLa, luciferase luminescence; HeLa PEG-Prom luciferase reporter, overnight; inhibition, % at 20 µM; 360,000 compounds, 1.7% hits; AID 588405, 2011;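 active means inhibition of at least 50% at 20 µM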
Numbers without * were called inactive; · = no result shown. In the library only some 4% were active in any assay of this set; here they are far more common.

SMILES | KKLEB tox | TROY signal inh | HIF-2a inh | CF NFkB block | TWEAK-Fn14 inh | Peg3 prom inh
COc1ccc(C(C(=O)NC(C)(C)C)N(Cc2cccnc2)C(=O)CCC(=O)Nc2cc(C)on2)cc1 (centres undefined) | 4 | 0 | 5 | 1 | -9 | -2
COc1ccc2nc3n(c(=O)c2c1)-c1cc2ccccc2cc1C(=O)NC3Cc1ccccc1 (centres undefined) | -8 | 15 | 1 | 0 | 13 | 14
CC(CC(=O)N(CCC1=CCCCC1)c1c(N)n(Cc2ccccc2)c(=O)[nH]c1=O)c1ccccc1 (centres undefined) | 5 | 20 | -6 | -12 | 22 | 87*
CON(C)C(=O)CC1(CN(Cc2ccccc2)C(=O)OC(C)(C)C)CCCCC1 | -5 | 1 | 7 | 10 | -12 | 10
COc1ccc(S(=O)(=O)N2CCOCC2)cc1C(=O)NCC(c1ccco1)N1CCCC1 (centres undefined) | 9 | -6 | 20 | 3 | 1 | -8
COC(=O)c1sccc1N/N=C/c1cccc(OC)c1O | 6 | 43 | -82 | -12 | 63* | -20
COc1ccc(C(C(=O)NCc2ccccc2)N(Cc2ccco2)C(=O)c2snc(C(N)=O)c2N)cc1 (centres undefined) | 12 | 21 | 14 | 30 | 20 | 46
CCC(=O)NC(c1cccs1)c1ccc2cccnc2c1O (centres undefined) | 10 | 11 | 4 | 6 | 3 | 45
COc1ccc(N2CCc3c(C)nc4c(OC)cc(OC)cc4c32)cc1 | 2 | -11 | 28 | -154 | -82 | 74*
COc1ccccc1NS(=O)(=O)c1cc(NC(=O)c2ccc(Cl)nc2)ccc1Cl | 15 | 72* | 20 | -14 | 102* | 50*
CC(=O)c1ccc(-n2c(CCC(=O)O)ccc2-c2ccccc2)cc1 | -9 | 58* | -14 | 13 | 76* | 20
COc1cc2c(cc1NC(=O)c1cc(-c3cccnc3)nc3ccc(C)cc13)oc1ccccc12 | -21 | 17 | -30 | 9 | -4 | 63*
Brc1ccc2c(c1)-c1ccccc1C1=NCCN12 | -6 | -84 | -56 | -177 | -122 | 87*
Cc1ccccc1NC(=S)NNC(=O)c1csc2c1CCC(C)C2 (centres undefined) | 1 | 80* | -7 | 14 | 87* | 1
c1coc(-c2nc(-c3ccco3)c(-c3ccco3)nc2-c2ccco2)c1 | -11 | 4 | 4 | 4 | 81* | 23
COc1ccc(CNC(=O)CNS(=O)(=O)c2ccc(Cl)cc2)cc1 | 1 | 80* | 10 | -6 | 82* | 12
O=S(=O)(Nc1nc2ccccc2nc1Nc1cccc(S(=O)(=O)N2CCCCC2)c1)c1ccccc1 | -61* | 68* | 23 | 65* | 77* | 69*
Nc1n[nH]c2c1C1(CCCCC1)Cc1ccccc1-2 | -6 | 4 | 17 | -1 | -17 | 15
COCCN1C(=O)CN(S(C)(=O)=O)CC1(C)C(=O)Nc1c(C)cccc1C (centres undefined) | · | · | -3 | · | · | ·
Fc1ccc(CNc2ncccn2)cc1 | 8 | -2 | 6 | -12 | 15 | 0
C=CCN1C(=O)NC(c2ccc(OC)cc2)(C(F)(F)F)S/C1=C(\C#N)c1nnc(N2CCOCC2)n1-c1ccccc1 (centres undefined) | -13 | -7 | 25 | 5 | 50* | 16
C[C@@H]1CN([C@H](C)CO)S(=O)(=O)c2ccc(Br)cc2O[C@@H]1CN(C)C(=O)Nc1ccc(C(F)(F)F)cc1 | -17 | 20 | 7 | 10 | 20 | 20
O=[N+]([O-])c1ccc(-c2c(O)c3ccccc3c3nc4ccccc4nc23)cc1 | -9 | 54* | -3 | 42 | 22 | 52*
COc1cccc(N2CCN(c3ncnc4c3[nH]c3ccc(F)cc34)CC2C)c1 (centres undefined) | -15 | 86* | 27 | 88* | 104* | 114*
Cc1csc(NC(=O)CSc2nsc(SCC(=O)Nc3nc(C)cs3)c2C#N)n1 | -5 | 57* | -179 | 13 | 47 | -179
SMILES | KKLEB tox | TROY signal inh | HIF-2a inh | CF NFkB block | TWEAK-Fn14 inh | Peg3 prom inh
COc1ccc(OCc2cc(C(=O)NC3CCOC(C)(C)C3)no2)c2ccccc12 (centres undefined) | 7 | -46 | -183 | -14 | 61* | -321
CCc1nnc(NC(=O)CSc2nnc(-c3ccc(S(=O)(=O)N(CC)CC)cc3)n2CC)s1 | -8 | -7 | 12 | 5 | 83* | 7
O=c1[nH]c(C2CCN(S(=O)(=O)c3ccccc3C(F)(F)F)CC2)nc2c1nnn2Cc1cccc(F)c1 | -2 | 44 | 24 | -6 | 8 | 24
CCOC(=O)/C=C(\C)Sc1cc(O)c2ccccc2c1O | -43 | 31 | 0 | 88* | 96* | 38
CCOc1ccc(OCC(=O)N(CCC2=CCCCC2)c2c(N)n(Cc3ccccc3)c(=O)[nH]c2=O)cc1 | -62* | 11 | 4 | 72* | 20 | 83*
Cc1ccc(S(=O)(=O)N2CCN(C(=O)COC(=O)CSc3ccc(C)c(C)c3)CC2)c(C)c1 | 2 | -5 | 5 | -7 | -6 | 2
O=C(Cc1ccccc1F)Nc1ccc(S(=O)(=O)N2CCCC2)cc1 | -14 | -24 | -41 | -11 | -16 | -19
CCN1CCN(c2cc3c(cc2F)c(=O)c(C(=O)O)cn3C2CC2)CC1 | 17 | -9 | 12 | -11 | 60* | 7
O=[N+]([O-])c1ccc(-c2nc3ccc([N+](=O)[O-])cc3[nH]2)cc1 | -11 | 9 | -218 | 14 | -49 | -213
O=C1[C@H](Cc2ccccc2)NCCCC[C@H](c2ccco2)N1Cc1ccccc1 | -24 | -2 | -11 | 23 | 8 | 30
COC1=C(N)C(=O)c2nc(C)ccc2C1=O | 3 | 6 | 1 | 57* | 31 | 34
COc1cc(/C=C2\SC(=S)N(CC(=O)Nc3ccccn3)C2=O)cc(OC)c1OC | -9 | -7 | 21 | -18 | 26 | 4
O=C(COC(=O)c1ccc(S(=O)(=O)N2CCCC2)cc1)Nc1ccccc1 | 2 | 6 | 8 | -6 | 9 | 8
O=C(O)COc1ccc(C=C2SC(=S)N(c3ccccc3)C2=O)cc1 | 2 | -12 | 43* | -4 | 41 | -33
O=C(CSc1nc2ccccc2s1)NNC(=O)Nc1ccc(Cl)c(Cl)c1 | 1 | 0 | -14 | -4 | 0 | 0
O=C(Nc1ccc(N2CCN(Cc3ccccc3F)CC2)cc1)c1ccccc1[N+](=O)[O-] | -2 | 19 | 19 | -13 | 8 | 11
CN(C)/C=N/C(=S)Nc1ccc(F)cc1 | -2 | · | -58 | -3 | 88* | -48
Nc1nc(SCC(=O)Nc2cc(Cl)ccc2Cl)n[nH]1 | 6 | -10 | 10 | -12 | 17 | -6
COc1cc(OC)cc(-c2oc(=O)c3cc(OC)c(OC)cc3c2/C=C/c2ccc(F)cc2)c1 | -12 | -9 | 9 | -26 | 8 | 14
